Assay results: PubChem BioAssay AID1159580 (chemical genetic matrix, 2015)
Values joined by “and” are separate entries in the source; they are usually repeats but may differ in a detail not shown here. Identical values can stand only once. Screen size: about 5,500 compounds; about 2,000 (36%) were called active. Inconclusive results (about 18%) are left out. Rule as the data show it: active = normalized growth mostly below about 0.91 (no sharp cut-off); inconclusive = no clear call, values can overlap the other calls; inactive = mostly above about 0.92. This is one part of the list.

Experiment: chemical genetic growth profiling, strain panel (AID 1159580);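 also: tested at 20 µM; growth read once vehicle control cultures reached saturation at 30 °C; 1 = growth at the plate median or of vehicle wells; lower values mean less growth of the strain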
Conditions: growth OD

Measured: normalized growth

Clc1ccc2c(c1)C(N1CCNCC1)=Nc1ccccc1O2
active: S. cerevisiae deletion strains, locus YMR231W, strain pep5, active compounds read low 0.487 | S. cerevisiae deletion strains, locus YOR083W, strain WHI5 (second series), active compounds read low 1.13 [resistant]
inactive: S. cerevisiae deletion strains, locus YKL068W, active compounds read low 0.996 | S. cerevisiae deletion strains, locus YKL085W, strain MDH1 (second series), active compounds read low 1.01 | S. cerevisiae deletion strains, locus YKL085W, strain MDH1, active compounds read low 1.01 | S. cerevisiae deletion strains, locus YKL160W, strain elf1, active compounds read low 1.01 | S. cerevisiae deletion strains, locus YKL190W, strain CNB1, active compounds read low 0.996 | S. cerevisiae deletion strains, locus YKR001C, strain vps1, active compounds read low 1.03 | S. cerevisiae deletion strains, locus YKR026C, strain gcn3, active compounds read low 0.983 | S. cerevisiae deletion strains, locus YKR091W, strain srl3, active compounds read low 0.989 | S. cerevisiae deletion strains, locus YLL001W, strain dnm1, active compounds read low 0.987 | S. cerevisiae deletion strains, locus YLL026W, active compounds read low 1 | S. cerevisiae deletion strains, locus YLL041C, strain sdh2, active compounds read low 1 | S. cerevisiae deletion strains, locus YLR027C, strain aat2, active compounds read low 0.986 | S. cerevisiae deletion strains, locus YLR039C, strain RIC1, active compounds read low 1.32 | S. cerevisiae deletion strains, locus YLR058C, strain SHM2, active compounds read low 0.979 | S. cerevisiae deletion strains, locus YLR102C, strain apc9, active compounds read low 0.993 | S. cerevisiae deletion strains, locus YLR113W, strain HOG1, active compounds read low 1.02 | S. cerevisiae deletion strains, locus YLR221C, strain rsa3, active compounds read low 0.985 | S. cerevisiae deletion strains, locus YLR258W, strain gsy2, active compounds read low 0.991 | S. cerevisiae deletion strains, locus YLR262C, strain YPT6 (second series), active compounds read low 1.04 | S. cerevisiae deletion strains, locus YLR262C, strain YPT6, active compounds read low 1.38 | S. cerevisiae deletion strains, locus YLR268W, strain sec22, active compounds read low 1.08 | S. cerevisiae deletion strains, locus YLR320W, strain mms22, active compounds read low 0.967 | S. cerevisiae deletion strains, locus YLR330W, strain CHS5, active compounds read low 0.988 | S. cerevisiae deletion strains, locus YLR342W, strain FKS1 (second series), active compounds read low 0.901 | S. cerevisiae deletion strains, locus YLR342W, strain FKS1, active compounds read low 0.955 | S. cerevisiae deletion strains, locus YLR357W, strain rsc2, active compounds read low 0.97 | S. cerevisiae deletion strains, locus YLR370C, strain arc18, active compounds read low 0.993 | S. cerevisiae deletion strains, locus YLR371W, strain rom2, active compounds read low 0.968 | S. cerevisiae deletion strains, locus YLR384C, strain iki3, active compounds read low 0.977 | S. cerevisiae deletion strains, locus YLR418C, strain cdc73, active compounds read low 0.981 | S. cerevisiae deletion strains, locus YML016C, strain PPZ1, active compounds read low 0.981 | S. cerevisiae deletion strains, locus YML032C, strain rad52, active compounds read low 1.01 | S. cerevisiae deletion strains, locus YML120C, strain ndi1, active compounds read low 1.01 | S. cerevisiae deletion strains, locus YML124C, strain tub3, active compounds read low 0.979 | S. cerevisiae deletion strains, locus YMR058W, strain fet3, active compounds read low 0.981 | S. cerevisiae deletion strains, locus YMR078C, strain ctf18, active compounds read low 0.983 | S. cerevisiae deletion strains, locus YMR125W, strain sto1, active compounds read low 0.928 | S. cerevisiae deletion strains, locus YMR129W, active compounds read low 1.01 | S. cerevisiae deletion strains, locus YMR205C, strain PFK2, active compounds read low 0.998 | S. cerevisiae deletion strains, locus YMR223W, strain ubp8, active compounds read low 0.962 | S. cerevisiae deletion strains, locus YMR263W, strain SAP30, active compounds read low 0.979 | S. cerevisiae deletion strains, locus YMR307W, strain GAS1, active compounds read low 1.15 | S. cerevisiae deletion strains, locus YNL067W, strain RPL9B, active compounds read low 1.01 | S. cerevisiae deletion strains, locus YNL071W, strain lat1, active compounds read low 0.972 | S. cerevisiae deletion strains, locus YNL128W, strain TEP1, active compounds read low 0.975 | S. cerevisiae deletion strains, locus YNL153C, strain GIM3, active compounds read low 1.01 | S. cerevisiae deletion strains, locus YNL175C, strain NOP13, active compounds read low 1 | S. cerevisiae deletion strains, locus YNL183C, strain NPR1, active compounds read low 0.966 | S. cerevisiae deletion strains, locus YNL197C, strain WHI3, active compounds read low 1.01 | S. cerevisiae deletion strains, locus YNL209W, strain ssb2, active compounds read low 0.991 | S. cerevisiae deletion strains, locus YNL224C, strain SQS1, active compounds read low 1.02 | S. cerevisiae deletion strains, locus YNL233W, strain BNI4, active compounds read low 1 | S. cerevisiae deletion strains, locus YNL248C, strain rpa49, active compounds read low 0.998 | S. cerevisiae deletion strains, locus YNL250W, strain rad50, active compounds read low 0.981 | S. cerevisiae deletion strains, locus YNL271C, strain bni1, active compounds read low 0.994 | S. cerevisiae deletion strains, locus YNL298W, strain CLA4, active compounds read low 0.97 | S. cerevisiae deletion strains, locus YNL307C, strain MCK1, active compounds read low 0.983 | S. cerevisiae deletion strains, locus YNL322C, strain KRE1 (second series), active compounds read low 0.986 | S. cerevisiae deletion strains, locus YNL322C, strain KRE1, active compounds read low 0.99 and 0.992 | S. cerevisiae deletion strains, locus YNR049C, strain mso1, active compounds read low 0.995 | S. cerevisiae deletion strains, locus YNR052C, strain pop2, active compounds read low 0.97 | S. cerevisiae deletion strains, locus YOL006C, strain TOP1, active compounds read low 1.06 | S. cerevisiae deletion strains, locus YOL012C, strain htz1 1.29 | S. cerevisiae deletion strains, locus YOL147C, strain pex11, active compounds read low 1 | S. cerevisiae deletion strains, locus YOR001W, strain rrp6, active compounds read low 0.937 | S. cerevisiae deletion strains, locus YOR061W, strain CKA2, active compounds read low 0.969 | S. cerevisiae deletion strains, locus YOR069W, strain VPS5, active compounds read low 0.991 | S. cerevisiae deletion strains, locus YOR070C, strain gyp1, active compounds read low 1 | S. cerevisiae deletion strains, locus YOR080W, strain dia2, active compounds read low 0.989 | S. cerevisiae deletion strains, locus YOR083W, strain WHI5, active compounds read low 0.937 | S. cerevisiae deletion strains, locus YOR106W, strain vam3, active compounds read low 0.953 | S. cerevisiae deletion strains, locus YOR136W, strain idh2, active compounds read low 0.975 | S. cerevisiae deletion strains, locus YOR144C, strain elg1, active compounds read low 0.99 | S. cerevisiae deletion strains, locus YOR184W, strain ser1, active compounds read low 1.01 | S. cerevisiae deletion strains, locus YOR231W, strain MKK1, active compounds read low 1.02 | S. cerevisiae deletion strains, locus YOR265W, strain rbl2, active compounds read low 0.992 | S. cerevisiae deletion strains, locus YOR270C, strain vph1, active compounds read low 0.818 | S. cerevisiae deletion strains, locus YOR290C, strain snf2, active compounds read low 0.948 | S. cerevisiae deletion strains, locus YOR316C, strain cot1, active compounds read low 0.987 | S. cerevisiae deletion strains, locus YPL051W, strain arl3, active compounds read low 0.987 | S. cerevisiae deletion strains, locus YPL055C, strain LGE1, active compounds read low 0.989 | S. cerevisiae deletion strains, locus YPL078C, strain atp4, active compounds read low 0.991 | S. cerevisiae deletion strains, locus YPL106C, strain sse1, active compounds read low 0.966 | S. cerevisiae deletion strains, locus YPL240C, strain hsp82, active compounds read low 0.978 | S. cerevisiae deletion strains, locus YPL241C, strain CIN2, active compounds read low 1 and 0.992 | S. cerevisiae deletion strains, locus YPL256C, strain CLN2, active compounds read low 1.03 | S. cerevisiae deletion strains, locus YPR119W, strain clb2, active compounds read low 0.994 | S. cerevisiae deletion strains, locus YPR141C, strain kar3, active compounds read low 0.956 | S. cerevisiae deletion strains, locus YPR163C, strain tif3, active compounds read low 0.986 | S. cerevisiae deletion strains, locus YPR167C, strain met16, active compounds read low 0.988 | S. cerevisiae deletion strains, strain wtn01, active compounds read low 0.991 | S. cerevisiae strains, strain wild type, active compounds read low 0.977
